According to PubChem BioAssay (NCATS):
Records with an inconclusive call do not appear. Unless noted, calls come from the whole dose curve; as a rule, active = well fitted curve in either direction with a large enough effect (not every such curve was filed as active); inconclusive = small, poorly fitted or top-dose-only effect, or another doubt; inactive = flat fitted curve, though single readings scatter.

Key:
[1] = AP1 Signaling Pathway (AID 357); settings: ME-180 AP-1-bla reporter, EGF-induced, beta-lactamase ratio, 5 h; at 17.2 µM (top of the series) unless noted;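 note: ME-180 reporter cells stimulated with EGF at its EC50 level; % is set by controls: 0 for no effect and ±100 for the full control effect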
Summary of the method: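 Cells are seeded overnight, exposed to compound titrations and an EC50 level of EGF for 5 hours at 37 °C, then loaded with CCF4 dye for 2.5 hours. Beta-lactamase activity under the AP-1 element is read as a blue/green ratio.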

[2] = Stat Signaling Pathway (AID 446); settings: ME-180 (cervical carcinoma) SIE beta-lactamase reporter, IL-6 stimulated, 5 h; at 17.2 µM (top of the series) unless noted;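 note: ME-180 cervical cancer cells given 40 pM IL-6 alongside compound; SIE-controlled beta-lactamase reporter measured as 460/530 nm FRET emission ratio; % is set by controls: 0 for no effect and ±100 for the full control effect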
Summary of the method: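 FRET read-out (405 nm excitation, 460/530 nm emission) of a beta-lactamase reporter under a STAT-inducible element in ME-180 cervical carcinoma cells. Cells with compound receive 40 pM IL-6 for 5 h. Values are normalised to AC90 stimulation and AC90 JAK-inhibitor controls.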

[3] = molecular target: Glucocorticoid receptor (Homo sapiens) (UniProt P04150); test: GR-GFP Redistribution (AID 450;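 active = compounds whose dose series gives a full or clear partial fitted curve of increased nuclear translocation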; note: potency is the fitted concentration of half-maximal effect)
Glucocorticoid receptor (Homo sapiens), sequence (P04150 whole entry, looked up): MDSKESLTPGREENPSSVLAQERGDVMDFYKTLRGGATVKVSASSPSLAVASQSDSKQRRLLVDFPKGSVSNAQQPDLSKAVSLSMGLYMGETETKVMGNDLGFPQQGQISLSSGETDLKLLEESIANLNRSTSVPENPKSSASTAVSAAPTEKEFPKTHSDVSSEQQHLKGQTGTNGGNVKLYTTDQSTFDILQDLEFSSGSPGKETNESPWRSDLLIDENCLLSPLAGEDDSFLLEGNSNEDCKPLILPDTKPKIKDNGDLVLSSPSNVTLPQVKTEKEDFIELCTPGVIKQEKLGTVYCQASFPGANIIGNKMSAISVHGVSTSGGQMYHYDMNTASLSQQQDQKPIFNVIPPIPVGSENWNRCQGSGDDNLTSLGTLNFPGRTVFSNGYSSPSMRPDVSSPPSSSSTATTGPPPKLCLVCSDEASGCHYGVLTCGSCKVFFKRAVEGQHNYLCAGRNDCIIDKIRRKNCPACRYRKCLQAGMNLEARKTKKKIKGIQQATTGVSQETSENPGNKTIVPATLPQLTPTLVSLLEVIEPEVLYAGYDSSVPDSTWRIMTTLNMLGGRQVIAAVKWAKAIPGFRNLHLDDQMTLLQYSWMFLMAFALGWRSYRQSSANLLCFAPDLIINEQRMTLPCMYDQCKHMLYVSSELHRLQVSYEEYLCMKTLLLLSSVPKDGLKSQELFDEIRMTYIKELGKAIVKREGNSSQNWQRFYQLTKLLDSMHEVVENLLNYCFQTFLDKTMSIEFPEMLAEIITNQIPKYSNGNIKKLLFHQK

CCOC(=O)C1=C(N)c2ccccc2CC1C(C)C (configuration not stated)
inactive: activity change, negative = inhibition [1] -3.93% | activity, negative = inhibition [2] -8.13% | Potency [3] > 20.6 µM

CCc1nc(NC2CCCCC2)c(C#N)c2c1COC(C)(C)C2
inactive: activity change, negative = inhibition [1] 7.15% | activity, negative = inhibition [2] 7.37% | Potency [3] > 20.6 µM

N#Cc1c(N2CCOCC2)nc(N2CCCCC2)c2c1CCN(C1CCCCC1)C2
inactive: activity change, negative = inhibition [1] -8.29% | activity, negative = inhibition [2] 4.09% | Potency [3] > 20.6 µM

Cc1nc(/N=C(\N)Nc2ccccc2)nc2ccccc12
inactive: activity change, negative = inhibition [1] -14.5% | activity, negative = inhibition [2] -26.3% | Potency [3] > 20.6 µM

CCN(CC)c1nc(-c2cccc(OC)c2O)nc2ccccc12
inactive: activity change, negative = inhibition [1] -20.9% | activity, negative = inhibition [2] -20% | Potency [3] > 20.6 µM

Cc1ccccc1OCc1nc2ccccc2c(=O)n1NC(=O)c1ccco1
inactive: activity change, negative = inhibition [1] 4.16% | activity, negative = inhibition [2] 1.48% | Potency [3] > 20.6 µM

COc1ccc(CSC2=NCCN2)cc1Cl
inactive: activity change, negative = inhibition [1] 15.6% | activity, negative = inhibition [2] 8.84% | Potency [3] > 20.6 µM

COc1ccc(/C=C/C2=NC(=C\N(C)C)/C(=O)O2)cc1
inactive: activity change, negative = inhibition [1] -4.1% | activity, negative = inhibition [2] -0.663% | Potency [3] > 20.6 µM

Fc1ccccc1-c1nc(NCCCN2CCOCC2)c2ccccc2n1
inactive: activity change, negative = inhibition [1] 0.19% | activity, negative = inhibition [2] -7.69% | Potency [3] > 20.6 µM

CCCCN(CCCC)C(=O)CSc1nnc2n(C)c(=O)c3c4c(sc3n12)CCCC4
inactive: activity change, negative = inhibition [1] -8.91% | activity, negative = inhibition [2] -16.8% | Potency [3] > 20.6 µM

Cn1c(=O)c2c3c(sc2n2c(SCc4ccccc4)nnc12)CCCC3
inactive: activity change, negative = inhibition [1] -6.83% | activity, negative = inhibition [2] -27.8% | Potency [3] > 20.6 µM

COc1cccc(C(=O)OCCN(C)C(C)(C)C)c1
inactive: activity change, negative = inhibition [1] 2.79% | activity, negative = inhibition [2] 3.74% | Potency [3] > 20.6 µM

c1coc(-c2nnc3sc(Cc4cccs4)nn23)c1
inactive: activity change, negative = inhibition [1] -15.4% | activity, negative = inhibition [2] -17.3% | Potency [3] > 20.6 µM

O=c1[nH]c(=O)n(Cc2ccco2)c2c1C(C(F)(F)F)(C(F)(F)F)N=C(c1ccco1)N2
inactive: activity change, negative = inhibition [1] 3.52% | activity, negative = inhibition [2] -26.4% | Potency [3] > 20.6 µM

CCCc1nc(N2CCCC2)c(C#N)c2c1CCCC2
inactive: activity change, negative = inhibition [1] -2.98% | activity, negative = inhibition [2] 10.3% | Potency [3] > 20.6 µM

C=CCn1c(SCC(=O)OC)nc2sc3c(c2c1=O)CCN(C)C3
inactive: activity change, negative = inhibition [1] -12.5% | activity, negative = inhibition [2] 2.28% | Potency [3] > 20.6 µM

COc1cc(OC)cc(C(=O)N2CCC(N3CCCCCC3)CC2)c1
inactive: activity change, negative = inhibition [1] -0.714% | activity, negative = inhibition [2] 0.747% | Potency [3] > 20.6 µM

CCCCSc1nnc2n(CCc3ccccc3)c(=O)c3c4c(sc3n12)COC(C)(C)C4
inactive: activity change, negative = inhibition [1] -9.1% | activity, negative = inhibition [2] -12.7% | Potency [3] > 20.6 µM

CCOc1ccc(-c2nn3c(-c4ccc(OC)cc4)nnc3s2)cc1
inactive: activity change, negative = inhibition [1] -1.24% | activity, negative = inhibition [2] 24.4% | Potency [3] > 20.6 µM

COc1ccc2c(c1OC)C(=O)N1c3ccccc3C(=O)N(c3ccc(F)cc3)C21 (configuration not stated)
inactive: activity change, negative = inhibition [1] -3.68% | activity, negative = inhibition [2] -12.3% | Potency [3] > 20.6 µM

N#CC1=C(N)N(c2ccccc2)C(c2ccccc2)C1(C#N)C#N (configuration not stated)
inactive: activity change, negative = inhibition [1] -27.2% | activity, negative = inhibition [2] -18.6% | Potency [3] > 20.6 µM

N#C/C(C(=O)NCc1ccco1)=C1/SC(Cc2ccc(Cl)cc2)C(=O)N1c1ccccc1 (configuration not stated)
inactive: activity change, negative = inhibition [1] -16.2% | activity, negative = inhibition [2] -13.4% | Potency [3] > 20.6 µM

COc1ccccc1-c1nn2c(-c3ccco3)nnc2s1
inactive: activity change, negative = inhibition [1] 0.523% | activity, negative = inhibition [2] -5.72% | Potency [3] > 20.6 µM

C=CCn1c(=S)[nH]c2nc3c(cc2c1=O)CCCC3
inactive: activity change, negative = inhibition [1] -14.7% | activity, negative = inhibition [2] -11.2% | Potency [3] > 20.6 µM

CN1C2C=C3C(C#N)=C(N)C(C#N)(C#N)[C@@H](c4ccsc4)[C@@H]3C1CC2 (some centres not stated)
inactive: activity change, negative = inhibition [1] 20.1% | activity, negative = inhibition [2] 3.71% | Potency [3] > 20.6 µM

COc1ccc(S(=O)(=O)N2CCC(N3CCCCC3)CC2)cc1
inactive: activity change, negative = inhibition [1] 7.98% | activity, negative = inhibition [2] 6.94% | Potency [3] > 20.6 µM

CCCCc1nc(NCC2CCCO2)c(C#N)c2c1COC(C)(C)C2 (configuration not stated)
inactive: activity change, negative = inhibition [1] -26.3% | activity, negative = inhibition [2] 1.02% | Potency [3] > 20.6 µM

CC1(C)Cc2nc3sc4c(N(CCO)CCO)ncnc4c3cc2CO1
inactive: activity change, negative = inhibition [1] 1.68% | activity, negative = inhibition [2] -5.3% | Potency [3] > 20.6 µM

COC(=O)CN(c1nc(C)c(Cl)c(OC)n1)S(=O)(=O)c1ccc(C)cc1
inactive: activity change, negative = inhibition [1] 6.71% | activity, negative = inhibition [2] 3.43% | Potency [3] > 20.6 µM

CCCCNC(=O)C(C#N)c1nc2ccccc2nc1N1CCN(c2ccccc2F)CC1 (configuration not stated)
inactive: activity change, negative = inhibition [1] -4.46% | activity, negative = inhibition [2] 0.859% | Potency [3] > 20.6 µM

COC(=O)CC1=C(C(=O)OC)C(c2ccc3c(c2Cl)OCO3)C(C#N)=C(N)O1 (configuration not stated)
inactive: activity change, negative = inhibition [1] 29.4% | activity, negative = inhibition [2] 14.3% | Potency [3] > 20.6 µM

Cc1ccc2nc(NCc3ccccc3)[nH]c2c1
inactive: activity change, negative = inhibition [1] 1.71% | activity, negative = inhibition [2] -9.23% | Potency [3] > 20.6 µM

CCC(C)Nc1nc(-c2cccc(OC)c2O)nc2ccccc12 (configuration not stated)
inactive: activity change, negative = inhibition [1] -28.3% | activity, negative = inhibition [2] -18.2% | Potency [3] > 20.6 µM

CCCCCNC(=O)C(C#N)c1nc2ccccc2nc1N1CC(C)OC(C)C1 (configuration not stated)
inactive: activity change, negative = inhibition [1] -18.2% | activity, negative = inhibition [2] -11.4% | Potency [3] > 20.6 µM
